Sampled rows, rich in hits. Any-hit rate of the full collection: about 3.1%.
Tau fibril FP – qHTS for Inhibitors of Tau Fibril Formation, Fluorescence Polarization | 280,000 compounds, 0.39% hits | K18 P301L tau heparin fibrillization, Alexa594 FP, 6 h | Potency, µM (doses to about 57.7 µM), inactives show at the highest dose activity, negative = inhibition, actives largely listed as inhibitors | Microtubule-associated protein tau (Homo sapiens), P10636 | AID 1468, 2008; further: nearly all actives have a fitted effect of over 55% in size
Target sequence (P10636 561-689 P618L limits assumed): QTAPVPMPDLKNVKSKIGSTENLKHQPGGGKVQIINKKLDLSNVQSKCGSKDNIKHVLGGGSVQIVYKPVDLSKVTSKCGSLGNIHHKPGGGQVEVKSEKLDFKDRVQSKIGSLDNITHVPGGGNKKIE
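FP of Alexa 594-tau after heparin (20 uM) induction. Substrate: human K18 P301L, 15 uM unlabeled, 0.24 uM labeled. Buffer 100 mM sodium acetate pH 7. 6 hr, 37 C.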
TRb-SRC2 inh – qHTS for Inhibitors of the Interaction of Thyroid Hormone Receptor and Steroid Receptor Coregulator 2; TRbeta-SRC2 peptide binding, fluorescence polarization; receptor liganded with 1 µM T3; Potency, µM (top dose mostly 106 µM), for inactives: at the top dose activity change, negative = inhibition, most hits filed as inhibitors; 280,000 compounds, 0.065% hits; AID 1469, 2008;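 further: plate controls were bound peptide for no effect and peptide without receptor for full effect; nearly all actives have a fitted effect of over 50% in size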
Target sequence (P10828 whole entry, looked up): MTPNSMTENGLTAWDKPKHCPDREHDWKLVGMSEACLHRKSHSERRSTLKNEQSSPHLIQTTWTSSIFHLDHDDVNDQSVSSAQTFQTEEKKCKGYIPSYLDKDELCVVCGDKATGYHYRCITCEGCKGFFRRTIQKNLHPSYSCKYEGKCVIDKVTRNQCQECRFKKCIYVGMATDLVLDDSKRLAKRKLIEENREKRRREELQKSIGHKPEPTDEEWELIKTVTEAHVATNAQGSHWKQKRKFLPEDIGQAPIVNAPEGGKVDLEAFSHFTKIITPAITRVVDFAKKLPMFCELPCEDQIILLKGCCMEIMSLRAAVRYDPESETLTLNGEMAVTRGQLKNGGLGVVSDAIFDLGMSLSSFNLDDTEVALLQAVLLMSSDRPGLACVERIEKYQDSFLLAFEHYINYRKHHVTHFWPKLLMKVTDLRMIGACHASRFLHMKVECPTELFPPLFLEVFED
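Polarization signal, normalized between peptide-alone and full complex controls, measured compound effects on T3-liganded human TRb LBD (0.6 uM) binding 20 nM Texas Red SRC2 peptide after 5 hr.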
Tau fibril ThT – qHTS for Inhibitors of Tau Fibril Formation, Thioflavin T Binding | Microtubule-associated protein tau (Homo sapiens), P10636 | recombinant tau K18 P301L, heparin-induced fibrillization, ThT fluorescence | Potency, µM (doses to about 57.4 µM), without a hit: at the top dose activity, negative = inhibition, usual class: inhibitors | 270,000 compounds, 2.1% hits; further: nearly all actives have a fitted effect of over 55% in size
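ThT emission at 510 nm, taken 1 hr after adding 30 uM dye, quantifies aggregates formed when 20 uM heparin acts on human tau K18 P301L for 6 hr at 37 C.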
TexasRed fluor – Total Fluorescence Counterscreen for Inhibitors of the Interaction of Thyroid Hormone Receptor and Steroid Receptor Coregulator 2; Potency, µM (doses to about 106 µM), for inactives: at the highest dose fluorescence change, negative = quenching; 280,000 compounds, 0.29% hits; TRb/SRC2 Texas Red total fluorescence interference; AID 1479, 2009; active means well fitted curve in either direction with a large enough effect; inconclusive means small, poorly fitted or top-dose-only effect
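Human TRβ ligand-binding domain (0.6 uM) and Texas Red SRC2 peptide (20 nM) in Tris buffer with 1 uM T3 and 5% DMSO were incubated with pinned compound for 5 hr at ambient temperature. Total fluorescence was computed as S + 2P (555/632 nm).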
Tau fluor counter – Counterscreen qHTS for Inhibitors of Tau Fibril Formation, Fluorescence Polarization | tau K18 P301L Alexa594 fluorescence, heparin fibrillization | Potency, µM (series often up to 57.7 µM), for inactives: at the top dose activity change, negative = decrease | 280,000 compounds, 0.93% hits | AID 1463, 2008; further: nearly all actives have a fitted effect of over 55% in size
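Human tau K18 P301L (15 uM unlabeled, 0.24 uM Alexa 594-labeled) in 100 mM sodium acetate pH 7 with 20 uM heparin, 6 hr at 37 C. ThT 30 uM added, 1 hr ambient; Alexa 594 FP and total fluorescence read at 555/632 nm.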
* marks the source's active call; other numbers are inactive results; u = inconclusive; x = no result given; ! = repeats disagree; [ ] = another dose, or the depositor's remark. Unless noted, the call rests on the fitted dose curve; in most records, active means well fitted curve in the direction sought with a large enough effect; inconclusive means small, poorly fitted or top-dose-only effect, or another doubt; inactive means no such curve, though single readings can be large; an effect the other way counts as inactive or inconclusive. Unless noted, on the % scale 0 is the no-effect control and ±100 the full control effect; potency means the concentration at half of the fitted maximal effect.

SMILES	Tau fibril FP	TRb-SRC2 inh	Tau fibril ThT	TexasRed fluor	Tau fluor counter
CN(C)c1ccc(O)c2c1C[C@@H]1C[C@H]3C(N(C)C)C(=O)C(C(N)=O)=C(O)[C@@]3(O)C(=O)C1=C2O (stereo partly specified)	-9%	1%	u	-4%	-16%
CCOc1ccc(NC(=O)N2CCC(CN3CCC(C)CC3)CC2)cc1	2%	-19%	-1%	100µM*[quencher]	-5%
COc1cc2c(C)c3c4c(cc(OC)c(OC)c4c2cc1OC)CCN3C	u	-7%	u	-1%	10µM*[quencher]
CC1=C(C(=O)N2CCN(c3cccc(C)c3C)CC2)C2(CCCCC2)OC1=O	1%	-5%	-8%	-2%	-6%
COc1cc(/C=C(/C#N)c2nc3ccccc3[nH]2)ccc1Oc1ncccc1[N+](=O)[O-]	9%	-7%	u	-12%	u
Cc1ccsc1C=C1C(=O)c2ccccc2C1=O	-2%	-2%	14µM*	-8%	u
N#CC(=C(/N)Sc1ccccc1N)/C(C#N)=C(/N)Sc1ccccc1N	x	1%	35µM*	-4%	25µM*[quencher]
O=C(NC1CC(=O)N(c2cccc(F)c2)C1)C1CC1 (stereo unspecified)	-6%	-1%	3%	-2%	1%
O=C(/C=C/c1ccc(O)c(O)c1)c1ccccc1O	u	5%	13µM*	-5%	u
O=C(CSc1nnc(Cc2csc(Nc3cccc(Cl)c3)n2)o1)N1CCc2ccccc21	6%	3%	u	-4%	7.1µM*[quencher]
CN1C/C(=C\c2ccc(N3CCOCC3)cc2)C(=O)/C(=C/c2ccc(N3CCOCC3)cc2)C1	20%	0%	0.63µM*	-1%	5%
COc1ccc(OC)c(Nc2nc(-c3sc(C)nc3C)cs2)c1	u	-2%	14µM*	-7%	u
COc1ccccc1/C=C/c1nc(C#N)c(NC2CCCCC2)o1	13%	-6%	u	-7%	u
Cc1ccc2c(c1)C=CC(C)(C)S2=O (stereo unspecified)	-3%	-5%	0%	-1%	2%
CN1C(=O)C(O)(c2sc(N)nc2-c2ccccc2)c2ccccc21 (stereo unspecified)	3%	-5%	-14%	-2%	-1%
O=C(Nc1nc(-c2cc3ccccc3oc2=O)cs1)c1ccco1	-14%	-3%	1%	-3%	-12%
CCOc1ccc(CNS(=O)(=O)c2ccc(-c3coc(C)n3)cc2)cc1OC	2%	-1%	-3%	-1%	-10%
O=C(N/N=C/c1ccc([N+](=O)[O-])cc1)c1ccc(COc2ccccc2-c2ccccc2)cc1	3%	-8%	u	-2%	13µM*[quencher]
N#CCCN/N=C(/Cc1nc2ccccc2[nH]1)c1cccc(Cl)c1	8%	-4%	u	3%	u
Cc1ccc(NC(=S)N/N=C/c2c(C)[nH]c3ccccc23)cc1	9%	4%	u	-2%	14µM*[quencher]
O=C(Cc1ccc(Cl)cc1)Nc1cc(S(=O)(=O)N2CCOCC2)ccc1N1CCCC1	0%	-6%	6%	0%	-1%
O=C1C2=C(Nc3ccccc3SC2c2ccc(C(F)(F)F)cc2)c2ccccc21 (stereo unspecified)	10µM*	-1%	u	0%	2.8µM*[quencher]
O=C(N/N=C/c1ccc(N2CCOCC2)s1)c1ccccc1Br	3%	-1%	u	-1%	-12%
Clc1cccc(CN2CCC(Cc3ccccc3)CC2)c1	-6%	-3%	18µM*	-9%	13µM*[quencher]
CCOc1cc(C(=O)Nc2ccc(NC(=O)c3cc4ccccc4o3)c(OC)c2)cc(OCC)c1OCC	-9%	-15%	-6%	35µM*[quencher]	-24%
SMILES	Tau fibril FP	TRb-SRC2 inh	Tau fibril ThT	TexasRed fluor	Tau fluor counter
CCCCNc1nc2c(c(=O)n(Cc3ccc(Cl)cc3)c(=O)n2C)n1C	18%	2%	u	3%	u
COc1ccc(NCC(=O)N/N=C/c2cc([N+](=O)[O-])ccc2N2CCCC2)cc1	18%	5%	11µM*	-6%	u
O=C(Cc1nc2ccccc2[nH]1)c1ccc([N+](=O)[O-])cc1	u	-1%	16µM*	-2%	u
CC1CC(CC(=O)NNc2nc(-c3ccccc3)cs2)C(=O)O1 (stereo unspecified)	1%	4%	-14%	-2%	-8%
CN(C)C(=O)c1ccc(-c2cncnc2NCc2cccs2)cc1	-7%	6%	-9%	1%	-7%
Cc1nnc(N2CCCC(C(=O)NCCc3ccccc3)C2)c2nn(-c3ccccc3)c(C)c12 (stereo unspecified)	1%	-9%	-13%	0%	1%
Cc1ccc2nc(Cl)c3cc(C(=O)NC4CCC(C)CC4)sc3c2c1 (stereo unspecified)	-5%	-8%	-3%	-1%	-11%
COc1ccc(NC(=S)Nc2ccccc2)c(OC)c1	-5%	-4%	-9%	0%	-13%
Cc1ccc(NCN2C(=O)C3C4C=CC(C4)C3C2=O)cc1 (stereo unspecified)	-2%	-7%	-3%	-1%	-2%
Oc1ccc(N=C/C=C/c2ccc(Br)cc2)cc1-c1nc2ccccc2s1	-23%	2%	11µM*	-12%	u
COC(=O)c1c(NC(=O)c2ccc(S(=O)(=O)N3CCCCC3)cc2)sc2c1CCN(C)C2	1%	-2%	-7%	1%	9%
CCOC(=O)CN1C(=O)Nc2ccc(Br)cc2C1c1ccccc1 (stereo unspecified)	0%	-6%	-14%	-2%	-14%
CS(=O)(=O)c1ccc2nc(NC(=O)c3ccc(NS(=O)(=O)c4ccc(F)c(F)c4)cc3)sc2c1	u	16%	x	-6%	u
O=C1C=CC2=C3c4cc(O)c(O)cc4C[C@@]3(O)COC2=C1	u	-18%	8.9µM*	14%	u
c1ccc(Nc2cccc(Nc3ccccc3)n2)cc1	3%	4%	14µM*	2%	13µM*[quencher]
CCOc1ccc2nc3sc(C(=O)N4CCOCC4)c(N)c3cc2c1	u	0%	7.1µM*	0%	u
CCc1ccccc1NS(=O)(=O)c1ccc(-c2coc(C)n2)cc1	3%	-20%	11%	11µM*[quencher]	-1%
Cc1cccc(NC(=O)c2nc[nH]c2C(=O)N[C@@H](Cc2ccccc2)C(=O)OCc2ccccc2)c1	11µM*	8%	u	-1%	u
COc1ccccc1N1CCN(c2ncnc3nc[nH]c23)CC1	3%	-5%	-13%	-2%	-6%
O=C1C2=C(Nc3ccccc3SC2c2ccco2)c2ccccc21 (stereo unspecified)	u	3%	13µM*	-3%	16µM*[quencher]
Cc1cc2cc(CNC(=O)Nc3cccc(Cl)c3)ccc2n1C	u	45µM*	u	45µM*[fluorescent]	u
